Experimental findings from PubChem BioAssay (NCI) are described below.

About 79,000 compounds went through this panel and 15% of them were active in at least one assay; those are over-represented in the sample as a whole. Unmarked numbers belong to inactive results. Active and inactive are the calls of the source. No stated cut-off is given here; in the data, active means growth inhibition above about 70%; inactive means the rest.

The nature of this assay: NCI Yeast Anticancer Drug Screen. Data for the rad50EPP+ strain (AID 151).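 Further: 0% = growth of vehicle-treated control cultures.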 The note with it: S. cerevisiae rad50 mutant strain, stronger effect = higher value. The method, then:
Growth inhibition of yeast strains with defined genetic alterations is measured as a screen for potential anti-cancer activity. Selected strains with alterations in DNA damage repair or cell cycle control were exposed to compounds and growth inhibition was measured relative to vehicle treated controls. The strain used in this assay is rad50EPP+

In the case of `O=S(=O)(O)/C(=C\c1ccccc1)c1ccccc1` (tested in a mixture with another compound), the growth inhibition is -3% (at 1.2 µM); -2% (at 3.7 µM); -3% (at 11.0 µM); -3% (at 33.0 µM); 3% (at 100.0 µM).
In the case of `c1ccc(N=c2nc(N3CCOCC3)ss2)cc1`, the growth inhibition is, setting by setting: (at 1.2 µM) -5%; (at 3.7 µM) 2%; (at 11.0 µM) 19%; (at 33.0 µM) 56%; (at 100.0 µM) 99% (active).
The matching figures for `O=[N+]([O-])c1ccc(C=Cc2ccccc2)cc1.[C-]#[O+].[C-]#[O+].[C-]#[O+].[Cr]`: 10%, 32%, 62%, 71% (active) and 67%.
The like results for `COC(=O)C(F)C(Br)C(=O)OC` (stereo not given) were, in that order, 28%, 90% (active), 97% (active), 98% (active) and 97% (active).
The like results for `COC(=O)c1c(C)ccc2c(O)c3c(cc12)C(=O)c1c2c(cc(O)c1C3=O)C1(C)OC(C)(O2)C(O)C(N(C)C)C1O` (stereo not given) were, in that order, -2%, 17%, 51%, 74% (active) and 67%.
For `CCOC(=O)C1C2c3ccccc3C(c3ccccc32)C1C(=O)OCC` (stereo not given), the growth inhibition was -1% (at 1.2 µM); -2% (at 3.7 µM); 2% (at 11.0 µM); -2% (at 33.0 µM); 1% (at 100.0 µM).
Take `C=CC[N+]12CN3CN(CN(C3)C1)C2`: the growth inhibition runs as follows: (at 1.2 µM) 7%; (at 3.7 µM) 2%; (at 11.0 µM) -31%; (at 33.0 µM) 16%; (at 100.0 µM) 68%.
Consider `CCN(CCCl)c1cc(CN(C)C)cc(NC(=O)c2ccc(C(=O)Nc3cc(CN(C)C)cc(N(CC)CCCl)c3)cc2)c1`, for which the growth inhibition reads like this: (at 1.2 µM) 17%; (at 3.7 µM) 32%; (at 11.0 µM) 9%; (at 33.0 µM) 19%; (at 100.0 µM) 35%.
